Measurements reported in PubChem BioAssay (NCATS).
Records with an inconclusive call do not appear. Active and inactive are the calls of the source. The call rests on the fitted dose curve.

Test: Natriuretic polypeptide receptor (hNpr1) antagonism - Pilot counterscreen GloSensor control cell line (AID 1347045)
Conditions: HEK293 cGMP GloSensor cells, SNP-stimulated luminescence, 20 min; series mostly up to 38.3 µM; activity change, negative = inhibition: at the top concentration
Protocol: F. Fan, B. F. Binkowski, B. L. Butler, P. F. Stecha, M. K. Lewis, K. V. Wood, Novel genetically encoded biosensors using firefly luciferase. ACS Chem Biol 3, 346-351 (2008).
PROTOCOL TABLE (as described by Inglese J, Shamu CE and Guy RK. 2007)
SEQUENCE No. (e.g., 1, 2, 3, etc.); […] (e.g., Cells, Incubation, Reagent, etc.); VALUE and DESCRIPTION.
1. Cells. Seed 1500 HEK293 cGMP-sensor cells per well in 4uL into Greiner 1536-well white/solid bottom high base, TC plates.
2. Incubation. Incubate plated cells at 37C in 5% CO2, 95% RH overnight.
3. Reagent. Add 1uL per well GloSensor reagent from Promega (2% final concentration) or CO2 independent media vehicle control to respective columns of Greiner 1536-well plates.
4. Incubation. Incubate plated cells at room temperature for 2 h, protect from light.
5. Compounds. Library compounds and DMSO vehicle control added at 23nL per well, transferred by Pin Tool.
6. Incubation. Incubate plated cells for 30 min. at room temperature, protect from light.
7. Detector. GloSensor baseline pre-read luminescence measured using CCD-based camera (Viewlux).
8. Compound. Add 1uL of sodium nitroprusside (SNP) to 50 uM final concentration to stimulate soluble guanylyl cyclase (GC) or CO2 independent media as vehicle control.
9. Incubation. Incubate treated cells at room temperature for 20 min., protect from light.
10. Detector. GloSensor post-SNP luminescence measured using CCD-based camera (Viewlux).
NOTES (numbers refer to Sequence numbers above; values are from representative experiments)
1. HEK293 cells expressing GIP/pGS-40F were grown to 85-95% confluence (48-72 h) in T175 culture flasks (CO2 independent media supplemented with 10% FBS, 1% Pen/Strep antibiotics, and 1 ug/mL puromycin). Trypsinize and harvest cells from T175 culture flasks and filter through 40 um cell strainer. Cells counted with Invitrogen Countess (30,000,000 - 50,000,000 cells/flask).
2. Cells incubated for 24 h. at 37C in 95% RH incubator with metal lid having gas-exchange holes.
3. Prepare GloSensor Reagent (Promega): Reconstitute GloSensor luciferase substrate by adding 8.2mL Hepes buffer to 250mg substrate, mix well, protect from light and stored at -80C. Prepare a fresh 12% GloSensor solution in CO2 independent supplemented plating media (see above). Mix well and store at ambient temperature, protected from light. 1uL 12% GloSensor Luciferase Reagent added (2% final concentration) to respective columns of 9 x 1536-well Greiner plate with BioRaptr, 1uL CO2 independent plating media added to respective columns as vehicle control with BioRaptr.
4. Cells incubated for 2 h. at ambient temperature, protected from light with metal lid having gas-exchange holes.
5. 23nL of LOPAC128 library compounds (7 plates) or DMSO vehicle control transferred to 9 Greiner white/solid bottom high base, TC plates in 7 interplate 1:5 titrations (see Yasgar, A. et al. 2008) with Pintool. Two of the 9 plates are DMSO-only in compound field at beginning and end of compound library-treated plates.
6. Cells incubated for 30-50 min. at ambient temperature protected from light with metal lid having gas-exchange holes.
7. Read GloSensor + Antagonist/Compound baseline Luminescence on the ViewLux [Exposure, 30 s; Gain, High; Speed, Slow; Binning, 2X]
8. SNP solution prepared at 500 mM (in H2O) stock concentration. From this a working dilution was prepared at 300 uM in CO2 Independent media. 1uL of 300 uM SNP (50 uM final concentration) or CO2 Independent media vehicle control dispensed into respective columns of 9 x Greiner 1536-well white/solid bottom, tissue culture plates with BioRaptr.
9. Cells incubated for 20 min. at ambient temperature, protected from light with metal lid having gas-exchange holes.
10. Read final luminescence on the ViewLux. [Exposure, 30 s; Gain, High; Speed, Slow; Binning, 2X.]
[…]
On the % scale 0 is the no-effect control and ±100 the full control effect; potency means the concentration at half of the fitted maximal effect.

Row | Compound | activity change, negative = inhibition | Potency
1 | Oc1ccc(-c2nc(-c3ccc(F)cc3)c(-c3ccncc3)[nH]2)cc1 | 0.819% (inactive) | 
2 | CC(=O)O[C@H]1C(=O)[C@@]2(C)C([C@H](OC(=O)c3ccccc3)[C@]3(O)C[C@H](OC(=O)[C@H](O)[C@@H](NC(=O)c4ccccc4)c4ccccc4)C(C)=C1C3(C)C)[C@]1(OC(C)=O)CO[C@@H]1C[C@@H]2O (some centres undefined) | 1.26% (inactive) | 
3 | O=c1ccc2ccc(O)c(O)c2o1 | -1.62% (inactive) | 
4 | CC1(C)NC(=O)N(c2ccc([N+](=O)[O-])c(C(F)(F)F)c2)C1=O | -62.9% (inactive) | 
5 | CC1(C)C(=O)N(CCN2CCC(C(=O)c3ccc(F)cc3)CC2)c2ccccc21 | -32.9% (inactive) | 
6 | Nc1nc(N)c(N=O)c(OCC2CCCCC2)n1 | 7.89% (inactive) | 
7 | O=C(c1ccccc1)c1ccc2n1CCC2C(=O)O (centres undefined) | -0.827% (inactive) | 
8 | CN(C)CCCC1(c2ccc(F)cc2)OCc2cc(C#N)ccc21 (centres undefined) | -1.98% (inactive) | 
9 | CCN(CC)C(=S)SSC(=S)N(CC)CC |  | 3.29 µM (active)
10 | O=C1NC(=O)C(c2ccccc2[N+](=O)[O-])=C1Nc1ccc(O)c(Cl)c1 | 0.407% (inactive) | 
11 | OC(CN1CCN(c2cccc(Cl)c2)CC1)C(c1ccccc1)c1ccccc1 (centres undefined) | -3.25% (inactive) | 
12 | Cc1c(OCC(F)(F)F)ccnc1CS(=O)c1nc2ccccc2[nH]1 (centres undefined) | 8.74% (inactive) | 
13 | COc1cc2nc(N3CCN(C(=O)C4CCCO4)CC3)nc(N)c2cc1OC (centres undefined) | 3.77% (inactive) | 
14 | NC(=NCc1ccccc1)NC(=O)c1nc(Cl)c(N)nc1N | 7.96% (inactive) | 
15 | O=c1c(O)c(-c2cc(O)c(O)c(O)c2)oc2cc(O)cc(O)c12 | -12.4% (inactive) | 
16 | CNC[C@H](O)c1ccc(O)c(O)c1 | -0.68% (inactive) | 
17 | CCOC(=O)C(C)Oc1cccc2c(=O)n(CC(=O)Nc3ccc4c(c3)OCCO4)ccc12 (centres undefined) | 3.17% (inactive) | 
18 | Nc1ccn([C@@H]2O[C@H](CO)[C@@H](O)C2O)c(=O)n1 (some centres undefined) | -2.89% (inactive) | 
19 | COc1ccccc1N1CCN(CCN(C(=O)C2CCCCC2)c2ccccn2)CC1 | 1.97% (inactive) | 
20 | COc1ccc2cc([C@H](C)C(=O)O)ccc2c1 | 3.08% (inactive) | 
21 | COc1cc2c(cc1OC)C1CC(=O)C(CC(C)C)CN1CC2 (centres undefined) | 5.1% (inactive) | 
22 | NCCCCNCCCN | 1.82% (inactive) | 
23 | O=C1c2ccccc2-c2n[nH]c3cccc1c23 | 20.6% (inactive) | 
24 | CC(C)c1ccc2c(c1)c(SC(C)(C)C)c(CC(C)(C)C(=O)O)n2Cc1ccc(Cl)cc1 |  | 13.1 µM (active)
25 | O=c1cc(N2CCOCC2)oc2c(-c3ccccc3)cccc12 | 48.6% (inactive) | 
26 | O=C1c2c(O)cc(O)cc2OC(c2ccc(O)c(O)c2)C1O (centres undefined) | 10.9% (inactive) | 
27 | Nc1nc(OCc2ccccc2)c2[nH]cnc2n1 | 1.19% (inactive) | 
28 | O=c1c(O)c(-c2ccc(O)cc2O)oc2cc(O)cc(O)c12 | 1.77% (inactive) | 
29 | CC(=O)N1CCN(c2ccc(OC[C@H]3CO[C@](Cn4ccnc4)(c4ccc(Cl)cc4Cl)O3)cc2)CC1 |  | 18.5 µM (active)
